Compounds without any hit were thinned out: in the full panel of roughly 83,000, 20% have a hit.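 Plates (96-well) were seeded with cells, treated with compound at one concentration, and incubated for 48 hours before percent growth was determined.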 Values without a mark were called inactive. Active and inactive are the calls of the source. The calls were made as follows: active = growth percent below 10; inactive = the rest.

The values below come from PubChem BioAssay (NCI).

Some test systems named below: HCT-15 colon; HT29 colon; SNB-75 CNS; SNB-19 CNS; U251 CNS; PC-3 prostate; SK-MEL-5 melanoma; UACC-62 melanoma; LOX IMVI melanoma; SK-MEL-28 melanoma; EKVX NSCLC; SN12C renal; UO-31 renal; TK-10 renal; ACHN renal; CAKI-1 renal; A498 renal; CCRF-CEM leukemia; MOLT-4 leukemia.
Common to all, as to test: NCI-60 one-dose screen, 48 h (100 = growth as untreated, 0 = no growth, -100 = all killed)
Conditions in all cases: 10 µM unless noted

For `CCNC(=O)C#Cc1ccc2c(C(=Nc3ccc(CN(C)C)cc3)c3ccccc3)c(O)[nH]c2c1`, the growth in the test on HCT-15 colon was 27.7%; in the test with HT29 colon, -40% (active); with SNB-75 CNS it was 3.23% (active); in the test with SNB-19 CNS, 29.5%; with U251 CNS, 22.4%; in the test with PC-3 prostate, 44.4%. Further, the growth is 17% with SK-MEL-5 melanoma; -32.5% (active) in the test on UACC-62 melanoma; -75.7% (active) in the test on LOX IMVI melanoma; -11.6% (active) in the test on SK-MEL-28 melanoma; 49% with EKVX NSCLC; 36.5% with SN12C renal. Besides, the growth with UO-31 renal is 8.22% (active); in the test with TK-10 renal it was 25.7%; in the test on ACHN renal it was 35.6%; with CAKI-1 renal, 32.7%; with A498 renal it was -40.3% (active); in the test with CCRF-CEM leukemia it was 17.3%. The growth in the test on MOLT-4 leukemia is 10.9%.

For `COC(=O)[C@H](C)NC(=O)[C@@H](OC)[C@@H]1Cc2cc3cc(OC4CC(OC5CC(O)C(O)C(C)O5)C(O)C(C)O4)c(C)c(O)c3c(O)c2C(=O)[C@H]1OC1CC(OC2CC(OC3CC(C)(O)C(O)C(C)O3)C(O)C(C)O2)C(O)C(C)O1` (some centres not stated), the growth in the test on HCT-15 colon is 19.3%; in the test with HT29 colon it was 3.99% (active); in the test on SNB-75 CNS, -63.8% (active); in the test on SNB-19 CNS, 8.48% (active); in the test on U251 CNS, 7.45% (active); in the test on PC-3 prostate it was 8.21% (active). Moreover, the growth in the test on SK-MEL-5 melanoma was -67.4% (active); with UACC-62 melanoma it was -52.8% (active); in the test with LOX IMVI melanoma it was -27.4% (active); in the test on SK-MEL-28 melanoma, -37.7% (active); in the test on EKVX NSCLC it was 21.9%; with SN12C renal, 11.5%. The growth is 5.72% (active) with UO-31 renal; 13.1% in the test on TK-10 renal; -1.98% (active) with ACHN renal; 27.5% in the test on CAKI-1 renal; -66.5% (active) in the test on A498 renal; 14.5% with CCRF-CEM leukemia. In addition, the growth in the test with MOLT-4 leukemia is 0.969% (active).

As for `Cc1nc2cc(-c3nn(C(C)C)c4ncnc(N)c34)ccc2o1`, the growth in the test on HCT-15 colon was 1.74% (active); in the test on HT29 colon, -8.06% (active); with SNB-75 CNS, -70.1% (active); in the test on SNB-19 CNS it was -4.62% (active); with U251 CNS, -15.3% (active); in the test on PC-3 prostate, 3% (active). The growth in the test on SK-MEL-5 melanoma is -49.2% (active); with UACC-62 melanoma, -53% (active); in the test on LOX IMVI melanoma it was -21.1% (active); with SK-MEL-28 melanoma, -34.3% (active); in the test with EKVX NSCLC it was -10.3% (active); in the test on SN12C renal, 1.14% (active). For the same compound, the growth with UO-31 renal was -35.7% (active); in the test on TK-10 renal, -47% (active); in the test with ACHN renal, -13.4% (active); in the test with CAKI-1 renal it was -36.7% (active); in the test with A498 renal it was -55.5% (active); with CCRF-CEM leukemia it was 6.03% (active). In addition, the growth in the test on MOLT-4 leukemia is -8.69% (active).

Consider `C1=C\COCc2cc(ccc2OCCN2CCCC2)Nc2nccc(n2)-c2cccc(c2)COC/1`, for which the growth was 1.31% (active) in the test with HCT-15 colon; -30.8% (active) in the test with HT29 colon; -95.8% (active) in the test with SNB-75 CNS; 1.55% (active) in the test with SNB-19 CNS; -22.6% (active) in the test on U251 CNS; 0.91% (active) in the test on PC-3 prostate. Moreover, the growth is -96.5% (active) with SK-MEL-5 melanoma; -68.7% (active) in the test with UACC-62 melanoma; -70.2% (active) in the test with LOX IMVI melanoma; -41.8% (active) in the test with SK-MEL-28 melanoma; 0.564% (active) in the test with EKVX NSCLC; -26.6% (active) in the test on SN12C renal. Also, the growth is -29.2% (active) in the test on UO-31 renal; 55.3% with TK-10 renal; 3.85% (active) in the test on ACHN renal; -44.8% (active) with CAKI-1 renal; -43.3% (active) with A498 renal; 4.28% (active) in the test on CCRF-CEM leukemia. For the same compound, the growth in the test on MOLT-4 leukemia was -8.61% (active).

With `Nc1ncnc2c1c(-c1cccc(OCc3ccccc3)c1)cn2C1CC(CN2CCC2)C1` (configuration not stated), the growth is 10.1% in the test on HCT-15 colon; -39.8% (active) in the test on HT29 colon; -28.7% (active) with SNB-75 CNS; 32.1% with SNB-19 CNS; -17.9% (active) with U251 CNS; 27.4% in the test on PC-3 prostate. Also, the growth is -96.7% (active) in the test on SK-MEL-5 melanoma; -55.9% (active) in the test on UACC-62 melanoma; -75% (active) in the test with LOX IMVI melanoma; -69.6% (active) with SK-MEL-28 melanoma; 30.1% with EKVX NSCLC; 35.5% with SN12C renal. Moreover, the growth is -66.6% (active) with UO-31 renal; 28.4% in the test on TK-10 renal; 18.7% with ACHN renal; 7.5% (active) with CAKI-1 renal; -1.47% (active) in the test on A498 renal; 5.52% (active) with CCRF-CEM leukemia. Besides, the growth with MOLT-4 leukemia was -14.5% (active).

For the compound `COC(=O)[C@H](Cc1ccc(O)cc1)NC(=O)[C@@H](OC)[C@@H]1Cc2cc3cc(OC4CC(OC5CC(O)C(O)C(C)O5)C(O)C(C)O4)c(C)c(O)c3c(O)c2C(=O)[C@H]1OC1CC(OC2CC(OC3CC(C)(O)C(O)C(C)O3)C(O)C(C)O2)C(O)C(C)O1` (some centres not stated), the growth is 47.5% in the test on HCT-15 colon; 3.68% (active) in the test with HT29 colon; -52.5% (active) with SNB-75 CNS; 8.72% (active) in the test on SNB-19 CNS; 7.18% (active) in the test on U251 CNS; 13.4% in the test with PC-3 prostate. The growth in the test on SK-MEL-5 melanoma is -53.3% (active); in the test with UACC-62 melanoma it was -53.1% (active); in the test on LOX IMVI melanoma it was -31.2% (active); in the test with SK-MEL-28 melanoma, -26.6% (active); with EKVX NSCLC it was 21.5%; in the test on SN12C renal it was 13.3%. Besides, the growth in the test on UO-31 renal was 18.1%; in the test with TK-10 renal, 23.5%; with ACHN renal, 4.06% (active); in the test with CAKI-1 renal, 69.5%; in the test on A498 renal, -63.2% (active); in the test on CCRF-CEM leukemia it was 11.1%. Also, the growth in the test with MOLT-4 leukemia was -1.8% (active).

For the compound `CCN(CC)CCN1C(=O)c2cccc3c(-c4ccc5c(c4)ncn5C4CCCCC4)ccc(c23)C1=O`, the growth is 8.61% (active) in the test on HCT-15 colon; 0.739% (active) in the test on HT29 colon; 4.41% (active) with SNB-75 CNS; 32.6% with SNB-19 CNS; 14.7% with U251 CNS; 5.21% (active) with PC-3 prostate. Also, the growth in the test on SK-MEL-5 melanoma is -96.6% (active); in the test on UACC-62 melanoma, 22%; in the test with LOX IMVI melanoma, -81.6% (active); with SK-MEL-28 melanoma, -38.2% (active); in the test with EKVX NSCLC, 15.6%; in the test on SN12C renal, 23.8%. Moreover, the growth is -23.7% (active) in the test with UO-31 renal; 32.1% with TK-10 renal; 10% in the test on ACHN renal; 19.7% with CAKI-1 renal; -11.6% (active) in the test on A498 renal; 11.4% with CCRF-CEM leukemia. Besides, the growth with MOLT-4 leukemia was -9.62% (active).

For the compound `CNC(=O)c1nn(C)c2c1C(C)(C)Cc1cnc(Nc3ccc(N4CCN(C)CC4)cc3)nc1-2`, the growth with HCT-15 colon is 3.12% (active); in the test with HT29 colon, -16.2% (active); with SNB-75 CNS it was -20.6% (active); in the test on SNB-19 CNS it was 12.3%; with U251 CNS it was 8.54% (active); with PC-3 prostate, 7.92% (active). In addition, the growth in the test on SK-MEL-5 melanoma was 7.31% (active); in the test on UACC-62 melanoma it was -9.49% (active); in the test with LOX IMVI melanoma, 5.27% (active); with SK-MEL-28 melanoma, 16.2%; in the test with EKVX NSCLC, 5.74% (active); with SN12C renal, 11.3%. The growth was -8.73% (active) in the test on UO-31 renal; -12.5% (active) with TK-10 renal; 9.62% (active) in the test on ACHN renal; 7.68% (active) in the test on CAKI-1 renal; -61.6% (active) in the test on A498 renal; 10.4% with CCRF-CEM leukemia. The growth in the test with MOLT-4 leukemia is 2.29% (active).
